Where “and” joins values, the source holds several entries; their conditions need not be identical. Equal values may be shown once. A number with no mark means an inactive call. Records with an inconclusive call do not appear. Calls of active or inactive are those of the source. Unless noted, calls follow the shape of the dose curve; as a rule, active = well fitted curve in the direction sought with a large enough effect in the repeat runs; inconclusive = weak or mixed curves; inactive = no such curve, though single readings can be large; an effect the other way counts as inactive or inconclusive.

Assay [1] is described as follows: qHTS assay for small molecule agonists of the p53 signaling pathway (AID 651631; calls by dose curve; also: nearly all actives have a fitted effect of over 15% in size). The method in brief: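 HCT-116 cells carrying a beta-lactamase reporter under p53 response elements were dosed with compound for 16 h at 37 °C. LiveBLAzer B/G FRET substrate was then added for 2 h at room temperature, and fluorescence intensity was read to detect pathway agonism.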
(In general: In qHTS, concentration-response curves come from the screen itself.)

Assay [2] can be described thus: qHTS assay for small molecules that induce genotoxicity in human embryonic kidney cells expressing luciferase-tagged ATAD5 (AID 651632). Also: nearly all actives have a fitted effect of over 15% in size. Also: potency is read from the fitted curve at half-maximal effect. The method in brief: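 Genotoxicity read-out via ATAD5-luciferase: HEK293T cells, 16 hr compound incubation at 37C, Amplite detection.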
Assay [3] is described as follows: qHTS assay for small molecule agonists of the p53 signaling pathway - cell viability (AID 651633; calls by dose curve;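 also: p53RE-bla HCT reporter cells with a stable beta-lactamase p53 reporter; series mostly up to about 83 µM; nearly all actives have a fitted effect of over 30% in size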). The method in brief: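 p53RE-bla cells were treated with compound for 16 hours at 37 C. Cytotoxicity was then measured as CellTiter-Glo luminescence after 30 min at room temperature.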
Assay [4] in a line: qHTS assay for small molecules that induce genotoxicity in human embryonic kidney cells expressing luciferase-tagged ATAD5 - cell viability (AID 651634; calls by dose curve; also: nearly all actives have a fitted effect of over 25% in size). Summed up: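 Live-cell protease activity (CellTiter-Fluor, fluorescence) indicates viability. HEK293T cells with luciferase-tagged ATAD5; 15.5 hr compound treatment at 37C.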
Assay [5] is described as follows: qHTS assay for small molecule disruptors of the mitochondrial membrane potential - cell viability (AID 720634; calls by dose curve; also: nearly all actives have a fitted effect of over 20% in size; also: potency is read from the fitted curve at half-maximal effect). The method in brief: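 Human hepatoma HepG2 cells were treated for 1 hr with test chemicals, then given m-MPI dye and CellTiter-Glo. Cell viability reflects luminescence proportional to cellular ATP.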
Assay [6] can be described thus: qHTS assay for small molecule disruptors of the mitochondrial membrane potential (AID 720635). Also: potency is read from the fitted curve at half-maximal effect. The method in brief:
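HepG2 cells exposed to compound 1 hr at 37C, then Mito-MPS dye 30 min. Ratio read of aggregate (540/590 nm) versus monomer (490/535 nm) fluorescence.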

Assay [7] in a line: qHTS assay to test for compound auto fluorescence at 590 nm (red) in HepG2 cells (AID 720674). Summed up: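 Fluorescence at 590 nm emission following 540 nm excitation was recorded from HepG2 wells one hour after compound transfer, with DMSO-only wells as vehicle and Rose Bengal sodium equivalency as the scale.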
Assay [8] is described as follows: qHTS assay to test for compound auto fluorescence at 535 nm (green) in HepG2 cells (AID 720675).
A short description of assay [9]: qHTS assay to test for compound auto fluorescence at 460 nm (blue) in HEK293 cells (AID 720678). The method in brief:
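After cell attachment (4-5 hr, 37C), compounds were pinned onto HEK293 monolayers in 10% dialyzed FBS medium. The blue channel (405/460 nm) was read following overnight culture. Equivalency was calculated against triamterene.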

Assay [10] is described as follows: qHTS assay to test for compound auto fluorescence at 535 nm (green) in HEK293 cells (AID 720680).
The nature of assay [11]: qHTS assay to test for compound auto fluorescence at 535 nm (green) in HEK293 cell free culture (AID 720682). The method in brief: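 Green-label autofluorescence (485 nm excitation, 535 nm emission) measured on compound added to cell-free culture medium (DMEM, 10% FBS). Output is expressed relative to fluorescein.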
A short description of assay [12]: qHTS assay to test for compound auto fluorescence at 590 nm (red) in HEK293 cell free culture (AID 720683). The method in brief: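 Cell-free wells of DMEM with 10% FBS received compound, and intrinsic fluorescence was read at excitation/emission 540/590 nm. Values expressed as equivalence to Rose Bengal sodium.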
Assay [13] can be described thus: qHTS assay to test for compound auto fluorescence at 590 nm (red) in HepG2 cell free culture (AID 720684). The method in brief:
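Compounds are added to culture medium (MEM, 10% FBS) lacking cells, then fluorescence is read at excitation 540 nm, emission 590 nm, with Rose Bengal sodium as the equivalency standard.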

Assay [14] is described as follows: qHTS assay to test for compound auto fluorescence at 460 nm (blue) in HepG2 cell free culture (AID 720685). The method in brief: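 Compound (23 nL) or DMSO pinned into cell-free MEM with 10% FBS; blue fluorescence read at 405/460 nm excitation/emission, expressed as auto-fluorescence equivalency to triamterene.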
Assay [15] is described as follows: qHTS assay to test for compound auto fluorescence at 535 nm (green) in HepG2 cell free culture (AID 720686).
Assay [16] in a line: qHTS assay to test for compound auto fluorescence at 460 nm (blue) in HepG2 cells (AID 720687). Summed up: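 HepG2 cells in MEM with 10% FBS, attached overnight at 37 C, were exposed to compound or DMSO for 1 hr at 37 C, 5% CO2. Blue fluorescence was read at 405/460 nm, with triamterene as reference fluorophore.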
For assay [17], the target named is Glucocorticoid receptor (Homo sapiens) (UniProt P04150). Kind of assay: qHTS assay to identify small molecule agonists of the glucocorticoid receptor (GR) signaling pathway (AID 720691; active = well fitted activation curve with a large enough effect in the signal ratio in the repeat runs, not every such curve was filed as active; the % refers to the signal ratio). Summed up: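 Beta-lactamase reporter activity, read as fluorescence intensity, was measured in GR-bla HeLa cells exposed to compounds for 18 h at 37 C and then loaded with LiveBLAzer B/G FRET substrate for 2 h at room temperature.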

The target is the same in assay [18]. Kind of assay: qHTS assay to identify small molecule antagonists of the glucocorticoid receptor (GR) signaling pathway (AID 720692; active = well fitted inhibition curve with a large enough effect in the signal ratio in the repeat runs, not every such curve was filed as active; the % refers to the signal ratio). The method in brief:
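Fluorescence from cleaved LiveBLAzer B/G FRET substrate reports GRE-driven beta-lactamase in HeLa cells; compounds are tested against 5 nM dexamethasone (final) over 18 h at 37 C, substrate incubation 2 h at room temperature.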

Assay [19] in a line: qHTS assay to test for compound auto fluorescence at 590 nm (red) in HEK293 cells (AID 720679). Summed up: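 Plates of HEK293 cells (10% dialyzed FBS) are treated with 23 nL compound or DMSO vehicle after a 4-5 hr attachment period, incubated overnight at 37C, and read for red fluorescence at 540/590nm.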
Assay [20] in a line: qHTS assay to test for compound auto fluorescence at 460 nm (blue) in HEK293 cell free culture (AID 720681). The method in brief: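 Compounds were added to cell-free DMEM with 10% FBS and fluorescence read directly. The blue channel used 405 nm excitation and 460 nm emission, with triamterene as the reference fluorophore.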

Chain of Glucocorticoid receptor (Homo sapiens) (P04150 whole entry, looked up): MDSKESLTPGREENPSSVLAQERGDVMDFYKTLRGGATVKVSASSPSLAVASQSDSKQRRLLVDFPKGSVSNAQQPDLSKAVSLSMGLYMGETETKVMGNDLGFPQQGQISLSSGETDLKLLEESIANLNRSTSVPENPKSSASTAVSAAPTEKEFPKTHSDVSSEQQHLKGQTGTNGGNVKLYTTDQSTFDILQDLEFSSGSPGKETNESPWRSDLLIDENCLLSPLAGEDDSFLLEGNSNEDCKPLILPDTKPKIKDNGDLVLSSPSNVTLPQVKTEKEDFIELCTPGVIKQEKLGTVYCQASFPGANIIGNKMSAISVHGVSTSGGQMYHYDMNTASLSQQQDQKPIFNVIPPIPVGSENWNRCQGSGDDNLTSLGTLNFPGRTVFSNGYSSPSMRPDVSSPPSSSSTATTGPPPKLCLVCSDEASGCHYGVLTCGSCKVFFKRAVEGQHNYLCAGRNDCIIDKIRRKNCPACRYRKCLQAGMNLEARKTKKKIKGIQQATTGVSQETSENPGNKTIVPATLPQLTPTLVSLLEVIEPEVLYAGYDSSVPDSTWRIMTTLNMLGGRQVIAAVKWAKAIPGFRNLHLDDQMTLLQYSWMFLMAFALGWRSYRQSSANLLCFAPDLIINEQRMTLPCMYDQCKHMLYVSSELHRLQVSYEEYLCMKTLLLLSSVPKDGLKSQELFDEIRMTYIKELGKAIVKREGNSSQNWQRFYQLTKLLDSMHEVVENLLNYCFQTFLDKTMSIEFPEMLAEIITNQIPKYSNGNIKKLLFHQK

Regarding `Cc1oncc1C(=O)Nc1ccc(C(F)(F)F)cc1`, the Potency entry in assay [1], in assay [3], in assay [4], in [9], in assay [14] and in assay [16] was “inactive” throughout. The Potency result in assay [17] and in assay [18] was “inactive” throughout. For the same compound, the Potency in assay [2] is 5.07 µM (active) and 2.73 µM (active); in [5], 61.1 µM (active); in [6], 10.1 µM (active) and 7.7 µM (active). Moreover, the call in assay [7], in [8], in assay [10], in assay [11], in assay [12] and in assay [13] was inactive. Moreover, in assay [15], the outcome was inactive.
On to `O=C(O)c1snc(Cl)c1Cl`, for which the Potency entry in assay [1], in assay [2], in assay [3], in [4], in assay [5] and in assay [9] was “inactive” throughout. The Potency entry in [14] and in [16] was “inactive” in each case. Besides, the call in [7], in assay [8], in [19], in [10], in assay [11] and in assay [12] was inactive. Further, the compound was called inactive in [15].
With `O=C(NCCCN1CCOCC1)c1ccc(Cl)cc1`, the Potency result in [1], in assay [2], in assay [3], in [4], in assay [5] and in assay [9] was “inactive” throughout. Further, the Potency entry in [20], in assay [14], in assay [16], in assay [17] and in [18] was “inactive” each time. For the same compound, the compound was classed as inactive in assay [7], in assay [8], in assay [19], in assay [11], in assay [12] and in assay [15].
For `CC1CC(=O)NN=C1c1ccc(NCC(C)(C)NCC(O)COc2cc(Cl)ccc2C#N)cc1` (centres undefined), the Potency entry in [1], in [2], in assay [3], in assay [4], in assay [5] and in assay [9] was “inactive” in each case. Also, the Potency entry in [20], in [14], in [16], in [17] and in assay [18] was “inactive” in each case. Besides, the call in [7], in assay [8], in assay [19], in assay [10], in [11] and in assay [12] was inactive. In addition, the outcome in [15] was inactive.
In the case of `C=CC(C)=CCC=C(C)C`, the Potency entry in assay [1], in assay [2], in [3], in [4], in assay [5] and in [9] was “inactive” each time. Also, the Potency entry in assay [20], in assay [14] and in assay [16] was “inactive” in each case. Besides, the compound was classed as inactive in assay [7], in assay [8], in [19], in assay [11], in assay [13] and in assay [15].
Turning to `CCCOC(=O)c1ccc(N)cc1`, the Potency result in assay [1], in assay [2], in [3], in assay [4], in assay [5] and in assay [6] was “inactive” each time. Also, the Potency entry in assay [9], in assay [20], in [14], in [16] and in [17] was “inactive” throughout. In addition, the call in [7], in assay [8], in [11], in assay [12], in assay [13] and in [15] was inactive.
Consider `CCC(C)(O)CCC=C(C)C` (centres undefined), for which the Potency entry in assay [1], in [2], in assay [3], in assay [4], in assay [5] and in assay [6] was “inactive” each time. In addition, the Potency result in [9], in assay [20], in assay [14], in [16], in assay [17] and in assay [18] was “inactive” each time. Also, the call in [7], in assay [19], in [10], in assay [11], in [12] and in assay [13] was inactive. Further, the compound was classed as inactive in assay [15].
